Data: PubChem BioAssay (NCI)
About 79,000 compounds went through this panel and 15% of them were active in at least one assay; those are over-represented in the sample as a whole. The source made the active and inactive calls. Cut-off read from the data, not from the text of the source: active = growth inhibition above about 70%; inactive = the rest.

What was measured:
[1] = NCI Yeast Anticancer Drug Screen. Data for the rad52 strain (AID 147);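 note: 0% = growth of vehicle-treated control cultures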; settings: S. cerevisiae rad52 mutant growth inhibition, stronger effect = higher value
Outline: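 Read-out: growth inhibition versus vehicle-treated controls. Cells were a DNA repair-deficient yeast strain treated with compounds.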

[2] = NCI Yeast Anticancer Drug Screen. Data for the wt1 strain (AID 149);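 note: 0% = growth of vehicle-treated wt1 cultures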; settings: S. cerevisiae wt1 strain (SPY 50644) growth inhibition, stronger effect = higher value
Outline: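 Each compound is tested on wt1 yeast and the loss of growth versus vehicle gives the inhibition value.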

[3] = NCI Yeast Anticancer Drug Screen. Data for the rad50EPP+ strain (AID 151);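 note: 0% = growth of vehicle-treated control cultures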; settings: S. cerevisiae rad50 mutant strain, stronger effect = higher value
Outline: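 Growth inhibition read against vehicle controls in rad50EPP+ yeast, a strain altered in DNA damage repair, after compound exposure.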

[4] = NCI Yeast Anticancer Drug Screen. Data for the mgt1 strain (AID 153); settings: S. cerevisiae mgt1 mutant growth inhibition, stronger effect = higher value
Outline: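 mgt1 yeast grown with test compound; read-out is growth inhibition versus vehicle-treated cultures.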

[5] = NCI Yeast Anticancer Drug Screen. Data for the rad50 strain (AID 155);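 note: 0% = growth of vehicle-only cultures of the same strain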; settings: S. cerevisiae rad50 strain growth inhibition, stronger effect = higher value
Outline: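 Vehicle-treated cultures provide the reference for the growth inhibition reported for compound-exposed, repair-deficient yeast.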

[6] = NCI Yeast Anticancer Drug Screen. Data for the mec2-1 strain (AID 157); settings: S. cerevisiae mec2-1 strain, stronger effect = higher value
Outline: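 Yeast mec2-1 mutant treated with compound. Readout: growth inhibition vs vehicle controls.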

[7] = NCI Yeast Anticancer Drug Screen. Data for the rad14 strain (AID 159);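 note: 0% = growth of vehicle-treated control cultures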; settings: S. cerevisiae rad14 strain growth inhibition, stronger effect = higher value
Outline: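 Inhibition of growth is reported for a repair-deficient yeast mutant following compound treatment, calculated relative to cultures that received vehicle.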

[8] = NCI Yeast Anticancer Drug Screen. Data for the sgs1 mgt1 strain (AID 161);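 note: 0% = growth of cultures given vehicle only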; settings: S. cerevisiae sgs1 mgt1 strain, stronger effect = higher value
Outline: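 Test agents were incubated with a DNA-repair-mutant yeast strain. Growth was then read and compared against vehicle-treated controls.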

[9] = NCI Yeast Anticancer Drug Screen. Data for the CLN2oe strain (AID 163);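 note: 0% = growth of vehicle-only control cultures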; settings: S. cerevisiae CLN2oe strain, stronger effect = higher value
Outline: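 Read-out: yeast growth inhibition, expressed relative to vehicle-only controls. The strain bears an engineered cell-cycle alteration.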

[10] = NCI Yeast Anticancer Drug Screen. Data for the cln2 rad14 strain (AID 165);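 note: 0% = growth equal to vehicle treated cultures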; settings: S. cerevisiae cln2 rad14 strain, stronger effect = higher value
Outline: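 cln2 rad14 yeast strain; compound exposure; growth inhibition read vs vehicle controls.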

[11] = NCI Yeast Anticancer Drug Screen. Data for the bub3 strain (AID 167); settings: S. cerevisiae bub3 mutant strain, stronger effect = higher value
Outline: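 Mutant yeast screening strain plus compound; vehicle-treated cultures serve as the 0% inhibition reference.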

[12] = NCI Yeast Anticancer Drug Screen. Data for the wt2 strain (AID 169); settings: S. cerevisiae wt2 strain growth inhibition, stronger effect = higher value
Outline: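 Read-out: growth inhibition versus vehicle-treated control cultures after compound exposure of the yeast strain.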

[13] = NCI Yeast Anticancer Drug Screen. Data for the mlh1 strain (AID 171);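 note: 0% = growth of vehicle-treated control cultures of the same strain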; settings: S. cerevisiae mlh1 strain growth inhibition, stronger effect = higher value
Outline: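 Read-out: growth inhibition versus vehicle controls. Strain: engineered yeast with a defined DNA repair or cell cycle defect, compound-treated.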

[14] = NCI Yeast Anticancer Drug Screen. Data for the sgs1 strain (AID 173);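 note: 0% = growth of vehicle-only control cultures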; settings: S. cerevisiae sgs1 mutant, stronger effect = higher value
Outline: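 Read-out: yeast growth inhibition relative to vehicle controls, following compound exposure of a strain with a defined DNA repair/cell cycle alteration.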

[15] = NCI Yeast Anticancer Drug Screen. Data for the mlh1 rad18 strain (AID 175); settings: S. cerevisiae mlh1 rad18 strain growth inhibition, stronger effect = higher value
Outline: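 Yeast w/ defined DNA-repair lesions; compound exposure; growth vs vehicle controls → % inhibition.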

[16] = NCI Yeast Anticancer Drug Screen. Data for the rad18 strain (AID 177); settings: S. cerevisiae rad18 mutant growth inhibition, stronger effect = higher value
Outline: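 Readout: growth inhibition vs vehicle controls. Cells: genetically altered yeast strain, DNA repair defect.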

[17] = at 5.0 µM (retest, dose inferred, filed as 0.5)
[18] = at 50.0 µM (retest, dose inferred, filed as 5.0)

Measured: growth inhibition

NC(CS)C(=O)NCCNc1ccc(NCCNC(=O)C(N)CS)c2c1C(=O)c1c(O)ccc(O)c1C2=O (stereo not drawn)
inactive: [1]; at 1.2 µM -10% | [1]; at 3.7 µM 58% | [1]; at 100.0 µM 48% | [2]; at 1.2 µM -42% | [2]; at 3.7 µM -25% | [2]; at 11.0 µM -67% | [2]; at 33.0 µM 45% | [2]; at 100.0 µM 68% | [3]; at 1.2 µM -4% | [3]; at 3.7 µM 46% | [3]; at 11.0 µM 67% | [3]; at 100.0 µM 54% | [4]; at 1.2 µM 7% | [4]; at 3.7 µM 18% | [4]; at 11.0 µM 23% | [4]; at 100.0 µM 62% | [5]; at 1.2 µM 33% | [5]; at 3.7 µM 67% | [5]; at 100.0 µM 62% | [6]; at 1.2 µM -42% | [6]; at 3.7 µM -26% | [6]; [17] 2% | [6]; at 11.0 µM -11% | [6]; at 100.0 µM 65% | [7]; at 1.2 µM -55% | [7]; at 3.7 µM -47% | [7]; at 11.0 µM -43% | [7]; at 100.0 µM 57% | [8]; [17] 6% | [8]; [18] -32% | [9]; at 1.2 µM -4% | [9]; at 3.7 µM 4% | [9]; at 11.0 µM -10% | [9]; at 100.0 µM 56% | [10]; [17] 20% | [10]; [18] -57% | [11]; at 1.2 µM -29% | [11]; at 3.7 µM -21% | [11]; [17] 13% | [11]; at 11.0 µM -34% | [11]; [18] -54% | [11]; at 50.0 µM 68.2% | [11]; at 100.0 µM 51% | [12]; at 1.2 µM -19% | [12]; at 3.7 µM -57% | [12]; at 11.0 µM -63% | [12]; at 100.0 µM 64% | [13]; at 1.2 µM -34% | [13]; at 3.7 µM -35% | [13]; at 11.0 µM -33% | [13]; at 100.0 µM 62% | [14]; at 1.2 µM -23% | [14]; at 3.7 µM -36% | [14]; at 11.0 µM -27% | [14]; at 100.0 µM 63% | [15]; [17] 13% | [16]; at 1.2 µM 3% | [16]; at 3.7 µM -10% | [16]; at 11.0 µM -8% | [16]; at 100.0 µM 61%
active: [1]; at 11.0 µM 73% | [1]; at 33.0 µM 80% | [3]; at 33.0 µM 80% | [4]; at 33.0 µM 86% | [5]; [17] 75% | [5]; at 11.0 µM 81% | [5]; at 33.0 µM 85% | [5]; [18] 88% | [5]; at 50.0 µM 79.2% | [6]; at 33.0 µM 86% | [6]; [18] 89% | [6]; at 50.0 µM 76% | [7]; at 33.0 µM 81% | [8]; at 50.0 µM 78.7% | [9]; at 33.0 µM 84% | [10]; at 50.0 µM 74.2% | [11]; at 33.0 µM 81% | [12]; at 33.0 µM 81% | [13]; at 33.0 µM 85% | [14]; at 33.0 µM 84% | [15]; [18] 80% | [15]; at 50.0 µM 72.5% | [16]; at 33.0 µM 84%
